Screening results as filed in PubChem BioAssay.
The entries come from a sample that favours hits as a whole.
ALOX12 inh = ALOX12 (human) lipoxygenase inhibition; P18054; purified 12hLO, xylenol orange hydroperoxide absorbance; Potency, µM (series often up to 108 µM), for the others: top-dose activity change, negative = inhibition, most hits filed as inhibitors; 1.1% of 580,000 active; also: potency is read from the fitted curve at half-maximal effect
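Hydroperoxide product was detected by ferrous iron/xylenol orange as the 573 to 405 nm absorbance ratio. Arachidonic acid at 40 uM (final) was turned over for 30 min at room temperature by 150 nM human 12hLO, pH 7.0 Hepes buffer, after 15 min compound preincubation.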
DT40 TDP1 CPT = growth inhibition of DT40 Tdp1-/-;hTDP1 cells with camptothecin (screen for TDP1 inhibitors); chicken DT40 Tdp1-/-;hTDP1 cells + 20 nM CPT, ATP luminescence, 48 h; Potency, µM (titrated, usually from 46.2 µM), for inactives: top-dose activity change, negative = growth inhibition, usual class: inhibitors; 12% of 420,000 active; also: potency is read from the fitted curve at half-maximal effect; nearly all actives have a fitted effect of over 55% in size
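Cell growth measured by CellTiter-Glo luminescence after a minimum 48 h, 37 C compound exposure with 20 nM CPT in Tdp1-knockout DT40 cells stably expressing hTDP1, seeded 400/well; qHTS titration format.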
HT1080NT lethal = kills 2HG-producing HT-1080-NT fibrosarcoma cells. HT-1080-NT fibrosarcoma viability, CellTiter-Glo ATP luminescence, 48 h. Potency, µM (top dose mostly 46.1 µM), without a hit: at the highest dose activity, negative = less viability, hits mostly cytotoxic. 1.6% of 360,000 active. AID 686970;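 also: NT is the 2HG producing partner of a matched IDH1 knockdown line; potency is read from the fitted curve at half-maximal effect; 0% = DMSO-treated cells and -100% = media-only wells without cells; nearly all actives have a fitted effect of over 55% in size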
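Luminescent CellTiter-Glo readout after 48 hours of compound exposure at 37 degrees C defined viability of HT-1080-NT cells. Activity was normalized to DMSO wells and cell-free media wells; concentration-response curves were fitted and assigned curve classes.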
TDP1 cell noCPT = qHTS for Inhibitors of human tyrosyl-DNA phosphodiesterase 1 (TDP1): qHTS in cells in absence of CPT. Potency, µM (top dose mostly 46.2 µM), for inactives: at the top dose activity change, negative = growth inhibition, hits mostly inhibitors. 15% of 420,000 active. DT40 Tdp1-/- hTDP1 cells, no CPT, ATP luminescence, 48 h; also: potency is read from the fitted curve at half-maximal effect; nearly all actives have a fitted effect of over 55% in size
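Stably hTDP1-transfected Tdp1-null chicken DT40 cells were treated with library compounds minus camptothecin and grown for at least 48 hr at 37 °C, after which cellular ATP was quantified by luminescence.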
HT1080 IDH1KD tx = kills HT-1080 cells with IDH1 knockdown | Potency, µM (doses to about 46.1 µM), without a hit: top-dose activity, negative = toxicity, hits mostly cytotoxic | 2% of 360,000 active | HT-1080 IDH1 knockdown viability, ATP luminescence, 48 h;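 also: potency is read from the fitted curve at half-maximal effect; 0% = DMSO wells and -100% = cell-free medium wells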
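HT-1080-IDH1KD cells (IDH1 knocked down), 750/well in RPMI with 5% FBS, treated with compound 48 h at 37 degrees C. Viability by CellTiter-Glo luminescence, normalised to DMSO and no-cell wells; concentration-response curves classed.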
IL-1B inflam inh = inflammasome signaling inhibition, IL-1 beta readout. THP-1 LPS/ATP IL-1B secretion, AlphaLISA, 16 h; active compounds read low. activity change, % at 57.5 µM. 4.7% of 360,000 active. AID 743279; in the data active = activity change below about -50%; inconclusive = mostly about -30% to -49%
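THP-1 cells pretreated 1 hr with compounds (up to 57.5 uM final), then stimulated with LPS (250 ng/mL final) plus ATP (1.25 mM final); secreted IL-1B measured by AlphaLISA after 16 hr, decreased signal indicating inhibition.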
* = called active by the depositor; ? = inconclusive; / = no result shown; [ ] = remark or other dose. Unless noted, calls follow the shape of the dose curve; as a rule, active = well fitted curve in the direction sought with a large enough effect; inconclusive = small, poorly fitted or top-dose-only effect, or another doubt; inactive = no such curve, though single readings can be large; an effect the other way counts as inactive or inconclusive. Unless noted, % is scaled to controls: 0 for no effect and ±100 for the full control effect.

SMILES	ALOX12 inh	DT40 TDP1 CPT	HT1080NT lethal	TDP1 cell noCPT	HT1080 IDH1KD tx	IL-1B inflam inh
Cc1ccc(N2CC(c3noc(-c4cc5ccccc5[nH]4)n3)CC2=O)cc1 (stereo not given)	4.4%	/	/	/	/	/
COc1ccc2c(c1)c(/C=C/c1cc[n+](C)cc1)cn2C	50.1µM*	4.61µM*	-0.5%	4.61µM*	-2.6%	-2.8
O=C(Nc1ccc(Br)cc1)Nc1ccccc1F	-1.2%	14.6µM*	-2.1%	14.6µM*	-16.7%	-66.0*
Cn1c(=O)[nH]c(=O)c2c1nc(N1CCOCC1)n2CC(O)COc1ccc(Cl)cc1 (stereo not given)	-8.6%	/	/	/	/	/
O=C(C[C@@H]1C/C=C\C[C@@H](Cc2ccc(F)cc2)C(=O)OC[C@H]2CCCN2C1=O)N[C@H](CO)Cc1ccccc1	-4.1%	?	0.6%	20.6µM*	0.6%	-4.9
CCOCCCNC(=O)/C(C#N)=C/c1ccc(C(=O)OC)cc1	-9.3%	?	19.6%	-19.4%	5.8%	-9.7
CC(=O)Nc1ccc(NC(=S)Nc2ccccc2)cc1	?	4.2%	-1.6%	-0.7%	-0.2%	-11.2
O=C(C1CC1)N1CCN(c2nc3c(Cl)cccc3s2)CC1	?	20.6µM*	/	20.6µM*	/	/
Cc1c(NC(=O)C(=O)/C=C(\O)c2ccc(Cl)cc2)c(=O)n(-c2ccccc2)n1C	?	3.1%	-1.6%	-8.3%	-4.4%	-56.4*
COc1ccc(CC(=O)Nc2ccc3nc(Nc4cccc(Cl)c4)cc(C)c3c2)cc1	?	6.51µM*	/	5.8µM*	/	/
Clc1ccc(N/N=C/c2cccnc2)cc1	?	18.4µM*	?	16.4µM*	?	-62.4*
CCCOc1ccc(Cl)cc1CNC(=O)C1CCN(CC(N)=O)CC1	6.4%	/	/	/	/	/
CC(C)(C)c1ccc(C(=O)NC(Nc2ccc(Cl)cc2)C(Cl)(Cl)Cl)cc1 (stereo not given)	-23.2%	/	/	/	/	/
C=C1CC/C=C(\C)CC[C@@H]2[C@@H]1CC2(C)C	4.4%[176 µM]	-8.3%	/	-6.1%	/	/
CCc1ccc(Sc2cc(C(=O)NC(C)CC)c3ccccc3n2)cc1 (stereo not given)	0.0%	16.4µM*	/	16.4µM*	/	/
O[C@@H]1C[C@@H](c2nnc3n2CCN(Cc2ccc(F)cc2F)C3)N(Cc2cccnc2)C1	48.1%	/	/	/	/	/
CCC(=O)N1CCCN(S(C)(=O)=O)C(c2ccccc2)CC(=O)NCC1 (stereo not given)	37.8%	/	/	/	/	/
Cc1cccc(-c2nnn3c2nc(NCCc2ccc(S(N)(=O)=O)cc2)c2ccccc23)c1	?	14.6µM*	-4.6%	16.4µM*	-13.6%	-9.2
CCOC(=O)N1CCN(CC(O)COc2cc(C)ccc2C(C)C)CC1 (stereo not given)	-10.2%	-29.0%	8.8%	8.2µM*	11.3%	-4.2
CC(NC(=O)c1cccnc1)c1nnc2n1CCN(Cc1ccc(-c3ccccc3Cl)o1)CC2 (stereo not given)	-2.3%	-5.1%	/	-21.9%	/	/
Cc1csc(=Nc2cccnc2)n1Cc1ccco1	-3.1%	-1.7%	?	-84.9%	-13.5%	-28.8
Cc1ccc(NC(=O)C(NC2CCCC2)c2ccccc2)cc1Cl (stereo not given)	-27.8%	?	-16.5%	16.4µM*	-21.4%	?
CCN(CC)S(=O)(=O)c1ccc(C(=O)OCCN2C(=O)c3cccc4c(N5CCOCC5)ccc(c34)C2=O)cc1	8.7%	?	23.7%	18.4µM*	22.7%	10.0
CCCCNc1nc2c(s1)C[C@]1(C)CC[C@@H]3[C@H](OC(=O)[C@H]3C)[C@H]1[C@@H]2C	-15.3%[176 µM]	/	/	/	/	/
O=C(CN1C(=O)c2ccccc2C1=O)OCC(=O)N1CCc2ccccc2C1	-0.3%	-11.5%	-1.6%	0.0092µM*	-1.3%	33.7
